We go through 21 compounds from PubChem BioAssay (NCI).

Some test systems named below: T-47D breast; BT-549 breast; MDA-MB-435 melanoma; SW-620 colon; MCF7 breast; HCT-116 colon; KM12 colon; HCC-2998 colon.
What all share (experiment): NCI-60 one-dose screen, 48 h (100 = growth as untreated, 0 = no growth, -100 = all killed)
Holding throughout (settings): 10 µM unless noted

Structures are written as SMILES. Several values for one entry are separate records, joined by “and”; a condition that tells them apart may be missing. Equal entries are not always repeated. Compounds without any hit were thinned out: in the full panel of roughly 83,000, 20% have a hit.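 Note: values are percent growth. 100 is the growth of untreated cells, values between 100 and 0 indicate rising inhibition; between -100 and 0 indicates cell death.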 Activity calls are given as the source filed them. Rule for the calls: active = growth percent below 10; inactive = the rest.

For `O=C1c2ccccc2C(=O)c2c(NCCNCCO)ccc(NCCNCCO)c21`, the growth is -3.06% (active) and 10.5% (inactive) and 31.6% (inactive) in the experiment on T-47D breast; 6.06% (active) and 86.7% (inactive) and 62.6% (inactive) with BT-549 breast; 22.6% (inactive) and 43.5% (inactive) and 20.8% (inactive) with MDA-MB-435 melanoma; 12.2% (inactive) and 27.3% (inactive) and 22.2% (inactive) in the experiment on SW-620 colon; -1.56% (active) and 6.38% (active) and 2.38% (active) in the experiment with MCF7 breast; -21.4% (active) and 22.7% (inactive) and 17.7% (inactive) in the experiment with HCT-116 colon. The growth with KM12 colon is 8.81% (active) and 41.7% (inactive) and 40.2% (inactive).

`N/C(=N\N=C\c1ccc2c(c1)OCO2)N/N=C\c1ccc2c(c1)OCO2`: the growth was 112% (inactive) and 107% (inactive) in the experiment on T-47D breast; 95.6% (inactive) and 67.7% (inactive) in the experiment with BT-549 breast; 81.2% (inactive) and 65.5% (inactive) with MDA-MB-435 melanoma; 101% (inactive) and 75.2% (inactive) with SW-620 colon; 94% (inactive) and 56% (inactive) in the experiment on MCF7 breast; 97.6% (inactive) and 48.8% (inactive) with HCT-116 colon. Besides, the growth in the experiment on KM12 colon is 93.5% (inactive) and 70.3% (inactive).

With `CC(=O)Oc1cc(C(=O)O)cc(OC(C)=O)c1OC(C)=O`, the growth was 101% (inactive) and 98.5% (inactive) with T-47D breast; 110% (inactive) and 102% (inactive) in the experiment with BT-549 breast; 116% (inactive) and 106% (inactive) in the experiment on MDA-MB-435 melanoma; 103% (inactive) and 107% (inactive) in the experiment with SW-620 colon; 102% (inactive) and 93% (inactive) in the experiment on MCF7 breast; 102% (inactive) and 100% (inactive) with HCC-2998 colon. Moreover, the growth in the experiment on KM12 colon was 112% (inactive) and 106% (inactive).

With `Nc1nc(SC/C=C/CCl)c2[nH]cnc2n1`, the growth in the experiment with T-47D breast was 108% (inactive) and 92.9% (inactive); with BT-549 breast, 103% (inactive) and 126% (inactive); in the experiment on MDA-MB-435 melanoma, 105% (inactive) and 101% (inactive); with SW-620 colon, 105% (inactive) and 106% (inactive); in the experiment on MCF7 breast, 125% (inactive) and 85.4% (inactive); in the experiment with HCT-116 colon, 104% (inactive) and 105% (inactive). The growth with KM12 colon is 107% (inactive) and 111% (inactive).

As to `Cc1cccc(/C=C\C(=O)c2ccc(Cl)cc2)c1`, the growth was 93.8% (inactive) and 91.9% (inactive) with T-47D breast; 82.9% (inactive) in the experiment on BT-549 breast; 95.6% (inactive) and 84.4% (inactive) in the experiment with MDA-MB-435 melanoma; 89.3% (inactive) and 69% (inactive) in the experiment on SW-620 colon; 51.5% (inactive) and 73.7% (inactive) in the experiment with MCF7 breast; 52.5% (inactive) and 62.3% (inactive) in the experiment on HCT-116 colon. The growth with KM12 colon is 96.3% (inactive) and 95.1% (inactive).

As to `O=C(N/N=C/c1ccc2c(c1)OCO2)c1ccncc1`, the growth with T-47D breast was 112% (inactive) and 102% (inactive); with BT-549 breast, 103% (inactive) and 102% (inactive); in the experiment with MDA-MB-435 melanoma, 108% (inactive) and 112% (inactive); in the experiment with SW-620 colon it was 93.6% (inactive) and 98.3% (inactive); in the experiment on MCF7 breast, 107% (inactive) and 86.8% (inactive); in the experiment with HCT-116 colon it was 105% (inactive) and 101% (inactive). Moreover, the growth with KM12 colon was 91.9% (inactive) and 103% (inactive).

In the case of `Cc1ccc2nc3c(nc2c1)-c1cccc2cccc-3c12`, the growth is 87.6% (inactive) with T-47D breast; 111% (inactive) in the experiment on BT-549 breast; 103% (inactive) with MDA-MB-435 melanoma; 71.1% (inactive) in the experiment with SW-620 colon; 38.3% (inactive) with MCF7 breast; 75.4% (inactive) in the experiment on KM12 colon.

For `CN1CCN(Cc2occc(=O)c2O)CCN(C)CCN(Cc2occc(=O)c2O)CC1`, the growth with T-47D breast was 93.8% (inactive) and 77.4% (inactive); in the experiment with BT-549 breast, 97.1% (inactive) and 84% (inactive); in the experiment with MDA-MB-435 melanoma, 108% (inactive) and 47.3% (inactive); in the experiment on MCF7 breast, 91.6% (inactive) and 24.9% (inactive); in the experiment with HCT-116 colon, 100% (inactive) and 10.6% (inactive); with HCC-2998 colon, 112% (inactive) and 47.5% (inactive). Besides, the growth in the experiment on KM12 colon is 109% (inactive) and 28.9% (inactive).

As for `COc1ccc(Cn2c(NCCN=C(N)N)nc(=O)n(Cc3ccc(F)cc3)c2=O)cc1`, the growth was 91.4% (inactive) and 87.7% (inactive) with T-47D breast; 86.9% (inactive) and 70.2% (inactive) with BT-549 breast; 100% (inactive) and 109% (inactive) in the experiment with MDA-MB-435 melanoma; 93.3% (inactive) and 93% (inactive) in the experiment on MCF7 breast; 88.7% (inactive) and 98.3% (inactive) in the experiment with HCT-116 colon; 104% (inactive) and 102% (inactive) in the experiment with HCC-2998 colon. Further, the growth in the experiment with KM12 colon was 114% (inactive) and 106% (inactive).

`CC(C)C(=O)Nc1ccc([N+](=O)[O-])c(C(F)(F)F)c1`: the growth was 85.3% (inactive) and 89.6% (inactive) in the experiment on T-47D breast; 84.7% (inactive) and 85.9% (inactive) in the experiment with BT-549 breast; 87% (inactive) and 99.6% (inactive) with MDA-MB-435 melanoma; 102% (inactive) and 90% (inactive) in the experiment on MCF7 breast; 94.8% (inactive) and 92.8% (inactive) in the experiment with HCT-116 colon; 97.2% (inactive) and 106% (inactive) with HCC-2998 colon. The growth in the experiment on KM12 colon is 89.3% (inactive) and 98.4% (inactive).

With `Clc1nc(Oc2ccccc2)nc(-c2cn(-c3ccccc3)c3ccccc23)n1`, the growth with T-47D breast was 89.8% (inactive); in the experiment with BT-549 breast, 96.9% (inactive); in the experiment with MDA-MB-435 melanoma, 38.2% (inactive); in the experiment on MCF7 breast, 88.5% (inactive); with HCT-116 colon it was 58.5% (inactive); in the experiment on HCC-2998 colon, 74.4% (inactive). In the experiment on KM12 colon, the growth was 89.6% (inactive).

`O=[N+]([O-])c1ccccc1/C=N\Nc1ccccc1`: the growth with T-47D breast is 48.2% (inactive) and 57.9% (inactive); in the experiment on BT-549 breast it was 91.1% (inactive) and 97.8% (inactive); in the experiment on MDA-MB-435 melanoma, 88.8% (inactive) and 83.6% (inactive); with MCF7 breast, 66.3% (inactive) and 69.4% (inactive); in the experiment with HCT-116 colon, 79.2% (inactive) and 84.5% (inactive); in the experiment on HCC-2998 colon, 88.6% (inactive) and 91.5% (inactive). In the experiment with KM12 colon, the growth was 40.6% (inactive) and 36.1% (inactive).

Regarding `Cc1cccc(/C=C\C(=O)c2ccccc2)c1`, the growth with T-47D breast is 93.8% (inactive) and 93.5% (inactive); with BT-549 breast it was 90.5% (inactive); in the experiment with MDA-MB-435 melanoma it was 98.4% (inactive) and 88.5% (inactive); with SW-620 colon, 84.6% (inactive) and 62.2% (inactive); in the experiment with MCF7 breast it was 43.4% (inactive) and 82.6% (inactive); in the experiment with HCC-2998 colon it was 97% (inactive) and 103% (inactive). For the same compound, the growth in the experiment with KM12 colon was 85.6% (inactive) and 62.7% (inactive).

As to `CCN(CC)CCOc1ccc2c(c1)C(=O)c1cc(OCCN(CC)CC)ccc1-2`, the growth with T-47D breast was 111% (inactive) and 131% (inactive); in the experiment on BT-549 breast it was 96% (inactive) and 76.3% (inactive); in the experiment with MDA-MB-435 melanoma, 73.4% (inactive) and 67% (inactive); with SW-620 colon, 34.5% (inactive) and 26.1% (inactive); in the experiment with MCF7 breast, 30.1% (inactive) and 7.03% (active); with HCC-2998 colon, 77.9% (inactive) and 56.5% (inactive). Moreover, in the experiment with KM12 colon, the growth is 54.8% (inactive) and 40.4% (inactive).

For the compound `O=C(O)CCCCc1ccc([N+](=O)[O-])cc1`, the growth in the experiment on T-47D breast was 102% (inactive) and 107% (inactive); with BT-549 breast, 100% (inactive); in the experiment on MDA-MB-435 melanoma, 111% (inactive) and 113% (inactive); with MCF7 breast, 92.4% (inactive) and 98.2% (inactive); with HCT-116 colon it was 103% (inactive) and 102% (inactive); in the experiment on HCC-2998 colon it was 106% (inactive) and 94.9% (inactive). The growth in the experiment with KM12 colon was 91.1% (inactive) and 108% (inactive).

Turning to `c1ccc2cc(C[n+]3ccn(Cc4ccc5ccccc5n4)c3)ccc2c1`, the growth in the experiment on T-47D breast is -5.71% (active) and 13.1% (inactive); in the experiment on BT-549 breast, -15.9% (active) and 12.2% (inactive); with MDA-MB-435 melanoma, 4.58% (active) and 19.6% (inactive); with SW-620 colon, 18.9% (inactive) and 56.4% (inactive); in the experiment on MCF7 breast it was 9.04% (active); in the experiment with HCC-2998 colon, 11.1% (inactive) and 30.9% (inactive). Besides, in the experiment on KM12 colon, the growth was -7.63% (active) and 12.6% (inactive).

Regarding `CN(C)c1ccc2nc3ccc(N)cc3[n+](-c3ccccc3)c2c1`, the growth in the experiment on T-47D breast was -15.1% (active) and 0.414% (active); with BT-549 breast, 27.5% (inactive); with MDA-MB-435 melanoma it was 4.97% (active) and -49.2% (active); in the experiment on SW-620 colon, 20.8% (inactive) and -13.9% (active); with MCF7 breast, 3.88% (active) and -17.2% (active); in the experiment on HCC-2998 colon, 14.6% (inactive) and 51.9% (inactive). The growth with KM12 colon is 15.7% (inactive) and 24.2% (inactive).

Regarding `COc1cc(-c2nccc3cc4c(cc23)OCO4)cc(OC)c1OC`, the growth in the experiment with T-47D breast was 27.6% (inactive) and 31.9% (inactive); in the experiment with BT-549 breast, 56.8% (inactive); with MDA-MB-435 melanoma it was -14.5% (active) and -22.9% (active); in the experiment with MCF7 breast, 20.9% (inactive) and 16.7% (inactive); in the experiment on HCT-116 colon it was 18.7% (inactive) and 25.3% (inactive); in the experiment on HCC-2998 colon it was 59.8% (inactive) and 48.4% (inactive). Besides, the growth with KM12 colon was 32.3% (inactive) and 25% (inactive).

`Oc1ccccc1C=NCC1CCC(CN=Cc2ccccc2O)CC1` (stereo unspecified): the growth was 96.9% (inactive) in the experiment with T-47D breast; 113% (inactive) in the experiment with BT-549 breast; 104% (inactive) with MDA-MB-435 melanoma; 66% (inactive) in the experiment on MCF7 breast; 52.8% (inactive) in the experiment with HCT-116 colon; 101% (inactive) in the experiment on HCC-2998 colon. Further, in the experiment with KM12 colon, the growth was 107% (inactive).

Consider `O=S(=O)(Nc1ccccc1)C1CCCCC1`, for which the growth was 116% (inactive) and 105% (inactive) in the experiment on T-47D breast; 121% (inactive) in the experiment with BT-549 breast; 107% (inactive) and 102% (inactive) in the experiment on MDA-MB-435 melanoma; 106% (inactive) and 107% (inactive) with SW-620 colon; 94.2% (inactive) and 104% (inactive) with MCF7 breast; 116% (inactive) and 106% (inactive) in the experiment on HCC-2998 colon. Also, the growth in the experiment on KM12 colon was 106% (inactive) and 112% (inactive).

On to `Cc1cc(-c2ccc(NS(=O)(=O)c3ccccc3)c(C)c2)ccc1NS(=O)(=O)c1ccccc1`, for which the growth with T-47D breast was 78.7% (inactive) and 105% (inactive); with BT-549 breast it was 79.7% (inactive); with MDA-MB-435 melanoma it was 92.5% (inactive) and 102% (inactive); in the experiment with SW-620 colon, 92.2% (inactive) and 108% (inactive); in the experiment on MCF7 breast, 60.4% (inactive) and 82.9% (inactive); in the experiment on HCC-2998 colon it was 100% (inactive) and 110% (inactive). For the same compound, in the experiment on KM12 colon, the growth was 72.3% (inactive) and 90.1% (inactive).
